Among the data in PubChem BioAssay AID504594 (Broad Institute, 2011) are growth inhibition values, retold here.

The whole screen tested about 2,000 compounds, of which fewer than 10 were called active. A selection follows. Values without a mark were called inactive.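 Rule for the calls: active = growth inhibition of at least 75% in every replicate, which also brings the mean inhibition to 75% or more; inconclusive = mean inhibition 75% or more but some replicate under 75%; inactive = the rest.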

The test is described as follows: growth inhibition of PfHsp90-dependent yeast, primary screen, antimalarial PfHsp90 inhibitor project, S. cerevisiae, BacTiter-Glo luminescence (AID 504594).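 Note: 0% = DMSO neutral control wells and 100% = 20 µM radicicol control wells; higher value means stronger growth inhibition because the sign is flipped.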 The note with it: S. cerevisiae expressing PfHsp90, BacTiter-Glo growth, 48 h; at 9.4 µM; stronger effect = higher value.
Take `CC(C)(C)C(O)C(Oc1ccc(Cl)cc1)n1cncn1` (stereo not given): the growth inhibition is 96.5% (active).

`COc1cc2c3cc1Oc1cc(ccc1O)C[C@@H]1c4c(cc(OC)c(O)c4Oc4ccc(cc4)C[C@H]3N(C)CC2)CCN1C`: the growth inhibition is -1.85%.

With `C[N+]1(C)CCN(c2ccccc2)CC1`, the growth inhibition was 4.14%.

Take `Cn1c(O)c(C=NCCc2c[nH]c3ccccc23)c(=O)n(C)c1=O`: the growth inhibition is -4.75%.

Regarding `Clc1ccc(CSC(Cn2ccnc2)c2ccc(Cl)cc2Cl)cc1` (stereo not given), the growth inhibition was 95% (active).

As to `O=C1NC(=O)C2(Cc3ccccc3N3CCCC32)C(=O)N1c1ccc(Cl)cc1` (stereo not given), the growth inhibition is -0.293%.

Consider `CCOc1ccc(N2C(=O)NC(=O)/C(=C\c3cc(OC)c(OC)cc3[N+](=O)[O-])C2=O)cc1`, for which the growth inhibition was -0.939%.

Turning to `CN1CCN(C(=O)OC2c3nccnc3C(=O)N2c2ccc(Cl)cn2)CC1` (stereo not given), the growth inhibition is 6.28%.

Turning to `c1ccc(Cn2ccnc2)cc1`, the growth inhibition was -14.6%.

Consider `O=S(=O)(c1ccc(F)cc1)N1CCCCC1c1cccnc1` (stereo not given), for which the growth inhibition was -1.69%.
